Molecules are shown by their SMILES. Records with an inconclusive call do not appear. Values without a mark were called inactive.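 The calls were made as follows: active = raised CDH13 expression over DMSO controls, judged by fold change in triplicate runs, no set cutoff; inconclusive = doubtful CDH13 rise, criteria not stated; inactive = no rise, falls in expression ignored.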

This test in a line: CDH13 Derepression/Induction Secondary Assay for qHTS Assay for Epigenetic Modulators. The note with it: H358 cells, CDH13 mRNA qPCR, 72 h; active compounds read high. The text has this: NIH Molecular Libraries Screening Centers Network [MLSCN] NIH Chemical Genomics Center [NCGC] MLSCN Grant: 1 X01 MH079860-01 Assay Provider: Elisabeth D. Martinez, University of Texas SW Medical Center NCGC Assay Overview: This secondary assay characterizes selected actives identified in the qHTS of the Locus Derepression (LDR) assay (PubChem AID 597). The LDR assay detects the derepression of a GFP reporter that is stably integrated in a region of the genome of murine c127i mammary cells that is presumably silenced. Compounds that cause derepression of the locus to express GFP are identified by enumerating GFP positive cells using a laser-scanning microplate cytometer. Selected LDR actives were assayed for the induction of CDH13 gene expression, a gene silenced by methylation of its promoter. […]
NCGC Assay Protocol Summary Exponentially growing H358 non-small cell lung cancer cells were treated daily with fresh media containing the indicated concentrations of compounds for 72 hr. Cellular RNA was extracted, quantified, DNAse treated and reverse transcribed. The resulting cDNA was amplified in TaqMan real time quantitative PCR assays (Applied Biosystems) containing validated primers specific for CDH13 (Hs00169908.m1). […] Gene expression was measured by fold-induction over control DMSO-treated samples (36-37 average cycle time). […]
A general note: In qHTS, concentration-response curves come from the screen itself.

On to `CN1CSC(=S)N(C)C1`, for which the fold change was 1.
